Experimental data taken from PubChem BioAssay AID1159580 (chemical genetic matrix, 2015).
The whole screen tested about 5,500 compounds, of which about 2,000 (36%) were called active. Not shown: some 18% with an inconclusive outcome. Rule as the data show it: active = normalized growth mostly below about 0.91 (no sharp cut-off); inconclusive = no clear call, values can overlap the other calls; inactive = mostly above about 0.92. This is one part of the list.

Assay: chemical genetic growth profiling, strain panel (AID 1159580);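 also: tested at 20 µM; growth read once vehicle control cultures reached saturation at 30 °C; 1 = growth at the plate median or of vehicle wells; lower values mean less growth of the strain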
Conditions: growth OD
[1] = S. cerevisiae deletion strains, locus YDL101C, strain DUN1, active compounds read low
[2] = S. cerevisiae deletion strains, locus YHR030C, strain SLT2, active compounds read low
[3] = S. cerevisiae deletion strains, locus YAL013W, strain DEP1, active compounds read low
[4] = S. cerevisiae deletion strains, locus YBR229C, strain ROT2, active compounds read low
[5] = S. cerevisiae deletion strains, locus YDR150W, strain NUM1, active compounds read low
[6] = S. cerevisiae deletion strains, locus YEL061C, strain CIN8, active compounds read low
[7] = S. cerevisiae deletion strains, locus YGR078C, strain PAC10, active compounds read low
[8] = S. cerevisiae deletion strains, locus YHR087W, strain rtc3, active compounds read low
[9] = S. cerevisiae deletion strains, locus YJR043C, strain POL32, active compounds read low
[10] = S. cerevisiae deletion strains, locus YJR075W, strain HOC1, active compounds read low
[11] = S. cerevisiae deletion strains, locus YLR039C, strain RIC1, active compounds read low
[12] = S. cerevisiae deletion strains, locus YLR058C, strain SHM2 (second series), active compounds read low
[13] = S. cerevisiae deletion strains, locus YLR085C, strain ARP6, active compounds read low
[14] = S. cerevisiae deletion strains, locus YLR262C, strain YPT6, active compounds read low
[15] = S. cerevisiae deletion strains, locus YML094W, strain GIM5, active compounds read low
[16] = S. cerevisiae deletion strains, locus YMR219W, strain ESC1, active compounds read low
[17] = S. cerevisiae deletion strains, locus YMR263W, strain SAP30, active compounds read low
[18] = S. cerevisiae deletion strains, locus YNL153C, strain GIM3, active compounds read low
[19] = S. cerevisiae deletion strains, locus YNL298W, strain CLA4 (second series), active compounds read low
[20] = S. cerevisiae deletion strains, locus YNL322C, strain KRE1, active compounds read low
[21] = S. cerevisiae deletion strains, locus YNR030W, strain Alg12, active compounds read low
[22] = S. cerevisiae deletion strains, locus YPL055C, strain LGE1, active compounds read low
[23] = S. cerevisiae deletion strains, locus YPL241C, strain CIN2, active compounds read low
[24] = S. cerevisiae deletion strains, locus YPR135W, strain CTF4, active compounds read low
[25] = S. cerevisiae strains, strain wild type, active compounds read low

Measured: normalized growth

CCCCCCCCCCCC(=O)NOC(=O)c1c(-c2c(Cl)cccc2Cl)noc1C
inactive: S. cerevisiae deletion strains, locus YAR019C, strain CDC15, active compounds read low 0.984 | S. cerevisiae deletion strains, locus YBL105C, strain PKC1, active compounds read low 0.986 | S. cerevisiae deletion strains, locus YBR135W, strain CKS1, active compounds read low 0.984 | S. cerevisiae deletion strains, locus YBR136W, strain MEC1, active compounds read low 0.985 | S. cerevisiae deletion strains, locus YBR160W, strain CDC28, active compounds read low 0.998 | S. cerevisiae deletion strains, locus YDL017W, strain CDC7, active compounds read low 0.986 | S. cerevisiae deletion strains, locus YDL028C, strain MPS1, active compounds read low 0.988 | [1] 0.999 | S. cerevisiae deletion strains, locus YDL108W, strain KIN28, active compounds read low 0.982 | S. cerevisiae deletion strains, locus YDL132W, strain cdc53, active compounds read low 0.986 | S. cerevisiae deletion strains, locus YDL214C, strain PRR2, active compounds read low 0.948 | S. cerevisiae deletion strains, locus YDR052C, strain DBF4, active compounds read low 0.997 | S. cerevisiae deletion strains, locus YDR054C, strain cdc34, active compounds read low 0.988 | S. cerevisiae deletion strains, locus YDR226W, strain ADK1, active compounds read low 0.981 | S. cerevisiae deletion strains, locus YDR477W, strain SNF1, active compounds read low 0.818 | S. cerevisiae deletion strains, locus YER123W, strain YCK3, active compounds read low 0.656 | S. cerevisiae deletion strains, locus YER133W, strain GLC7, active compounds read low 0.779 | S. cerevisiae deletion strains, locus YFL009W, strain cdc4, active compounds read low 0.99 | S. cerevisiae deletion strains, locus YFL029C, strain CAK1, active compounds read low 0.989 | S. cerevisiae deletion strains, locus YFR003C, strain YPI1, active compounds read low 0.984 | S. cerevisiae deletion strains, locus YFR019W, strain FAB1, active compounds read low 0.874 | S. cerevisiae deletion strains, locus YFR028C, strain CDC14, active compounds read low 0.996 | S. cerevisiae deletion strains, locus YGR040W, strain KSS1, active compounds read low 0.838 | S. cerevisiae deletion strains, locus YGR052W, strain FMP48, active compounds read low 0.641 | S. cerevisiae deletion strains, locus YGR092W, strain DBF2, active compounds read low 0.586 | S. cerevisiae deletion strains, locus YHR082C, strain KSP1, active compounds read low 0.9 | S. cerevisiae deletion strains, locus YHR205W, strain SCH9, active compounds read low 0.586 | S. cerevisiae deletion strains, locus YIL147C, strain SLN1, active compounds read low 0.984 | S. cerevisiae deletion strains, locus YJL128C, strain PBS2, active compounds read low 1 | S. cerevisiae deletion strains, locus YJL157C, strain FAR1, active compounds read low 0.909 | S. cerevisiae deletion strains, locus YJR016C, strain ILV3, active compounds read low 0.984 | S. cerevisiae deletion strains, locus YJR066W, strain TOR1, active compounds read low 0.583 | S. cerevisiae deletion strains, locus YKL048C, strain ELM1, active compounds read low 0.995 | S. cerevisiae deletion strains, locus YKL067W, strain YNK1, active compounds read low 0.944 | S. cerevisiae deletion strains, locus YKL101W, strain HSL1, active compounds read low 0.961 | S. cerevisiae deletion strains, locus YKL193C, strain SDS22, active compounds read low 0.979 | S. cerevisiae deletion strains, locus YLR133W, strain CKI1, active compounds read low 0.905 | S. cerevisiae deletion strains, locus YML070W, strain DAK1, active compounds read low 0.692 | S. cerevisiae deletion strains, locus YMR001C, strain CDC5, active compounds read low 0.982 | S. cerevisiae deletion strains, locus YMR205C, strain PFK2 (second series), active compounds read low 0.935 | S. cerevisiae deletion strains, locus YMR277W, strain FCP1, active compounds read low 0.977 | S. cerevisiae deletion strains, locus YNL006W, strain LST8, active compounds read low 0.992 | S. cerevisiae deletion strains, locus YNL020C, strain ARK1, active compounds read low 0.915 | S. cerevisiae deletion strains, locus YNL161W, strain CBK1, active compounds read low 0.992 | S. cerevisiae deletion strains, locus YNL207W, strain RIO2, active compounds read low 0.966 | S. cerevisiae deletion strains, locus YNL222W, strain SSU72, active compounds read low 0.988 | S. cerevisiae deletion strains, locus YNL307C, strain MCK1 (second series), active compounds read low 0.69 | S. cerevisiae deletion strains, locus YOL078W, strain AVO1, active compounds read low 0.98 | S. cerevisiae deletion strains, locus YOL136C, strain PFK27, active compounds read low 0.867 | S. cerevisiae deletion strains, locus YOR061W, strain CKA2, active compounds read low 0.886 | S. cerevisiae deletion strains, locus YOR231W, strain MKK1, active compounds read low 0.689 | S. cerevisiae deletion strains, locus YOR329C, strain SCD5, active compounds read low 0.991 | S. cerevisiae deletion strains, locus YPL031C, strain PHO85, active compounds read low 0.795 | S. cerevisiae deletion strains, locus YPL209C, strain IPL1, active compounds read low 0.991 | S. cerevisiae deletion strains, locus YPR025C, strain CCL1, active compounds read low 0.993 | S. cerevisiae deletion strains, locus YPR106W, strain ISR1, active compounds read low 1 | S. cerevisiae deletion strains, locus YPR111W, strain DBF20, active compounds read low 1.01 | S. cerevisiae deletion strains, strain NNK1, active compounds read low 0.996 | S. cerevisiae deletion strains, strain TSCII, active compounds read low 0.991
active: [2] 0.139 | S. cerevisiae deletion strains, locus YHR079C, strain IRE1, active compounds read low 0.139 | S. cerevisiae deletion strains, locus YJL095W, strain BCK1, active compounds read low 0.117 | S. cerevisiae deletion strains, locus YJR066W, strain TOR1 (second series), active compounds read low 0.451 | S. cerevisiae deletion strains, locus YKL203C, strain TOR2, active compounds read low 0.66 | S. cerevisiae deletion strains, locus YLR113W, strain HOG1, active compounds read low 0.415 | S. cerevisiae deletion strains, locus YLR403W, strain SFP1, active compounds read low 0.553 | S. cerevisiae deletion strains, locus YNL183C, strain NPR1, active compounds read low 0.571 | S. cerevisiae deletion strains, locus YOR119C, strain RIO1, active compounds read low 0.578 | S. cerevisiae deletion strains, locus YPL153C, strain RAD53, active compounds read low 0.533 | S. cerevisiae deletion strains, locus YPL204W, strain HRR25, active compounds read low 0.63 | S. cerevisiae deletion strains, locus YPL256C, strain CLN2, active compounds read low 0.697

Cc1onc(-c2c(Cl)cccc2Cl)c1C(=O)Oc1ccc(Cl)c(Cl)c1
inactive: [3] 1.01 | [4] 0.995 | [1] 0.996 | [5] 1.01 | [6] 1.01 | [7] 1.03 | [2] 1.21 | [8] 1.06 | [9] 0.998 | [10] 0.99 | [11] 1.19 | [12] 0.986 | [13] 0.991 | [14] 1.16 | [15] 0.998 | [16] 0.992 | [17] 1.01 | S. cerevisiae deletion strains, locus YNL128W, strain TEP1, active compounds read low 1 | [18] 1.03 | [19] 1.01 | [20] 1.01 | [21] 0.987 | S. cerevisiae deletion strains, locus YOL006C, strain TOP1, active compounds read low 1.07 | [22] 1 | [23] 0.973 | [24] 1.14 | [25] 1.01

Cc1onc(-c2c(F)cccc2Cl)c1C(=O)Oc1ccccc1
inactive: [3] 0.964 | [4] 0.962 | S. cerevisiae deletion strains, locus YCL061C, strain MRC1, active compounds read low 0.963 | [1] 0.938 | S. cerevisiae deletion strains, locus YDL134C, strain PPH21, active compounds read low 0.993 | [5] 0.943 | [7] 0.945 | [2] 0.727 | [8] 0.948 | [9] 0.951 | [10] 0.939 | [11] 0.857 | [12] 0.973 | [13] 0.838 | [14] 0.839 | [15] 0.978 | [16] 0.966 | [17] 0.979 | S. cerevisiae deletion strains, locus YMR307W, strain GAS1, active compounds read low 0.705 | [18] 0.984 | [19] 0.98 | [20] 0.973 | [21] 0.989 | [22] 0.97 | [23] 0.994 | [24] 0.948 | [25] 0.935
active: [6] 0.908
